Source: PubChem
A selection: hits, their analogues and other compounds. The true share with any hit is near 1.8%.
GLP-1R agonist: activates the human GLP-1 receptor; HEK293 GLP-1R CRE-luciferase, luminescence, 4-6 h; cells express a hypersensitive GLP-1R form; Potency, µM (titrated, usually from 45.6 µM), usual class: activators; hit rate 0.007% among 380,000
GLP-1R inv ag: inverse agonists of human GLP-1 receptor | P43220 | HEK293 GLP-1R CRE-luciferase, luminescence, 24 h; GLP-1R form is constitutively active | Potency, µM (highest dose often 38.3 µM), most hits filed as inhibitors | hit rate 1.6% among 410,000 | AID 624417; further: nearly all actives have a fitted effect of over 55% in size
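Readout was luciferase luminescence, measured 12 min after detection reagent at room temperature. Beforehand, GLP-1R reporter HEK293 cells had sat 12 h, then received compounds for 24 hr at 37 deg C.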
HEK293 tox: cytotoxicity counter-screen for GLP-1 receptor inverse agonists; HEK293 cAMP-luciferase reporter cells, luminescence, 24 h; Potency, µM (highest dose often 38.3 µM), actives largely listed as inhibitors; hit rate 0.13% among 410,000; AID 624418;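 further: loss of luciferase light is scored as toxicity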
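Cells in DMEM/10% Nu serum/1% pen-strep, 1536-well format. Pre-incubated 12 h, dosed with 23 nL compound, incubated a further 24 h. Luciferase detection, 12 min at room temp, luminescence.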
TRPML1 agonist: agonists of human TRPML1 channel. Q9GZU1. TRPML1-expressing cells, Ca2+ dye fluorescence, FDSS. activation, % (concentration not given with the values). hit rate 0.12% among 410,000. AID 624414; in the data active means activation above about 50%; inconclusive means mostly about 30% to 49%
Target sequence (Q9GZU1 whole entry, looked up): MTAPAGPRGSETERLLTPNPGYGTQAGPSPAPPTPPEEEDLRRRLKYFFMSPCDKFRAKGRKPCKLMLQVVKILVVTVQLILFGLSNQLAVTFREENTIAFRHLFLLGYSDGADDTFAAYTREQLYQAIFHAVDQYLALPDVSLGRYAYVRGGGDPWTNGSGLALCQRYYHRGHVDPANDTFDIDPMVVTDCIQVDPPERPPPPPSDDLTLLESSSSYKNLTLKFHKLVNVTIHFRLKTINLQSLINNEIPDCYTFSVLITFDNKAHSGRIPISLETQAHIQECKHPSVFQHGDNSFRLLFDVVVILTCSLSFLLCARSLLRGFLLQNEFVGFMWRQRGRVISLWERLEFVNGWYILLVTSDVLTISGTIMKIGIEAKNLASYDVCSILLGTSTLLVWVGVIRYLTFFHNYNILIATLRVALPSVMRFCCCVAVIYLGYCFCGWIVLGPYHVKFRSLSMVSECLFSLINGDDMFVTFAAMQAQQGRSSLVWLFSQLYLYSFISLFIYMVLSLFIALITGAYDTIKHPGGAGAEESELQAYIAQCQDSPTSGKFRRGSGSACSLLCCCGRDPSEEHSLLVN
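Cells: TRPML1-DL, 1X Tet inducer, ~16 h at 37 degrees C/5% CO2. Dye: ABD Ca8 no-wash + quencher, 45-90 min RT. Read: 10 s baseline, compound add, 110 s agonist phase; 54-4 EC80 (4uM final), 110 s antagonist phase.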
TRPML1 inh: inhibitors of human TRPML1 channel; activity change, negative = inhibition, % (concentration not given with the values); Q9GZU1; hit rate 0.02% among 390,000; TRPML1-inducible cells, Ca2+ dye fluorescence, FDSS; stronger effect = lower value; inhibition of EC80 agonist-evoked calcium signal; in the data active means activity change below about -50%; inconclusive means between about -30% and that limit;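 further: stimulus is agonist 54-4 at its EC80 concentration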
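TRPML1-DL cells, Tet-induced overnight (~16 h, 37 °C) at 1,500 cells/well, were loaded with Ca8 no-wash dye plus quencher for 45-90 min at room temperature. Compounds were pinned during FDSS kinetic reading; agonist 54-4 at EC80 (4 uM final) then added.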
Large screens that a line does not name were inactive. Unless noted, the call rests on the fitted dose curve; in most records, active means well fitted curve in the direction sought with a large enough effect; inconclusive means small, poorly fitted or top-dose-only effect, or another doubt; inactive means no such curve, though single readings can be large; an effect the other way counts as inactive or inconclusive.

CCOCc1cc(CN2CCN(c3ccccc3OC)CC2)c(O)c2ncccc12	GLP-1R inv ag 5.01µM (no result: GLP-1R agonist)
COc1ccc(NS(=O)(=O)c2cc3c(cc2C)N(C)CCO3)cc1	GLP-1R inv ag inconclusive
CCC(CC)NC(=O)c1oc2ccccc2c1COc1ccccc1	GLP-1R inv ag inconclusive
Cc1cc(/C=N/NC(N)=S)c(C)n1-c1ccc(Cl)c(Cl)c1	GLP-1R inv ag inconclusive, HEK293 tox 3.16µM
Cc1ccccc1NC(=O)CSc1nc2ccccc2c2nc(CCn3c(C)nc4ccccc43)nn12	none (no result: GLP-1R agonist)
CCCC(=O)NC(c1ccc2c(c1)OCO2)c1cc(Cl)c2cccnc2c1O (configuration not stated)	GLP-1R inv ag 3.98µM
COc1ccc(C2/C=C\CN([S+](=O)([O-])c3ccc4ccccc4c3)C(C)C(=O)N2Cc2ccc(F)cc2)cc1 (configuration not stated)	none (no result: GLP-1R agonist, GLP-1R inv ag, HEK293 tox)
O=C(CSc1nc2ccc(NC(=O)CSc3nnnn3-c3ccccc3)cc2s1)Nc1ccccc1	GLP-1R inv ag inconclusive, HEK293 tox 10µM
COCc1c(C(=O)NCc2ccccc2CN2CCCC2)oc2ccccc12	GLP-1R inv ag 10µM
O=C(Nc1ccn(Cc2ccccc2F)n1)c1ccc(COc2cccc(Br)c2)cc1	GLP-1R inv ag 3.16µM
Cc1ccc(Cn2c(=O)n(CCCCC(=O)NCCc3ccc(Cl)cc3)c(=O)c3ccccc32)cc1	none
Cc1ccc(COn2c(-c3ccc(Cl)cc3Cl)nc3ncccc32)cc1	GLP-1R inv ag 10µM
Cc1cnc2c3c(cc(Cl)c2c1)-c1ccccc1S(=O)(=O)N3	none (no result: GLP-1R agonist, GLP-1R inv ag, HEK293 tox)
O=C1C2C3C=CC(C4CC34)C2C(=O)N1/N=C/c1ccc(-c2ccc([N+](=O)[O-])cc2)o1 (configuration not stated)	none
COc1ccc(CC(=O)Nc2nc(-c3ccc(F)c(F)c3)cs2)cc1	GLP-1R inv ag 11µM
O=C1CC(c2ccccc2)=C(c2ccccc2)C1c1ccccc1 (configuration not stated)	GLP-1R inv ag 14µM
C/C(=N\NC(=S)NCc1ccccc1)c1ccc2c(c1)OCCO2	GLP-1R agonist inconclusive, GLP-1R inv ag 10µM, HEK293 tox inconclusive
O=C(CSc1ncnc2c1cnn2CCc1ccccc1)Nc1cccc(C(F)(F)F)c1	GLP-1R inv ag 7.9µM
CCOc1ccc(NC(=S)N(Cc2ccc(Cl)cc2)Cc2ccco2)cc1	GLP-1R inv ag 11.2µM
COc1ccc2c(c1)c1nnc(SC)nc1n2Cc1ccccc1	none (no result: GLP-1R agonist, GLP-1R inv ag, HEK293 tox, TRPML1 inh)
Cc1nc2ccccc2n1CCc1nc2c3ccccc3nc(SCC(=O)NCc3ccco3)n2n1	GLP-1R inv ag inconclusive, HEK293 tox 10µM
CCOC(=O)C(CC)n1nnc2sc(-c3ccccc3)cc2c1=O (configuration not stated)	none (no result: GLP-1R agonist)
N#CC1c2ccccc2-c2ccccc2N1C(=O)c1ccccc1 (configuration not stated)	GLP-1R inv ag 7.08µM
CCN(CC)CCCn1c2c(c(SCC(=O)Nc3nc4ccccc4s3)nc1=O)CCC2	GLP-1R inv ag inconclusive, HEK293 tox inconclusive
CCO[C@@H](Cc1ccc(OCCc2ccc(OS(C)(=O)=O)cc2)cc1)C(=O)O	none (no result: GLP-1R inv ag, HEK293 tox, TRPML1 agonist, TRPML1 inh)
Cc1ccc(NC(=O)N2CCCN(Cc3ccc(F)cc3)C2)cc1C	GLP-1R inv ag 3.98µM, HEK293 tox inconclusive
Cc1cc(O)cc2c1C1CCC3(C)C(O)CCC3C1C=C2 (configuration not stated)	none
O=C(NCCn1cc(SCc2ccccc2)c2ccccc21)c1c(F)cccc1F	GLP-1R inv ag 10µM
Cc1ccc([N+](=O)[O-])cc1N=Nc1c(-c2ccc([N+](=O)[O-])cc2)[nH]n(C(N)=S)c1=O	GLP-1R inv ag inconclusive, HEK293 tox inconclusive
CCN1CCN(Cc2ccc(NC(=O)c3cc(NC(=O)c4cc(C)on4)cc(OC)c3)cc2C(F)(F)F)CC1	GLP-1R inv ag inconclusive, HEK293 tox inconclusive
CC(=O)N(CCCc1ccc(C(C)(C)C)cc1)CCCN(C)C	GLP-1R inv ag inconclusive
COc1cccc(NC(=O)c2oc3ccccc3c2NC(=O)c2ccc(OC(C)C)cc2)c1	none (no result: GLP-1R agonist)
CCCCn1nnnc1C(c1ccccc1)N1CCN(c2ncc(C(F)(F)F)cc2Cl)CC1 (configuration not stated)	GLP-1R inv ag inconclusive, TRPML1 agonist 68 (no result: TRPML1 inh)
O=C(NCc1ccccc1Cl)NCc1noc2ccccc12	none (no result: GLP-1R agonist)
CCN(CC)CCOC(=O)c1ccc(NC(=O)CCCN2C(=O)S/C(=C/c3ccc(OC)cc3)C2=S)cc1	GLP-1R inv ag 2.82µM, HEK293 tox inconclusive
COc1ccc(-c2coc3c(C(=O)NCc4ccco4)cccc23)c(C)c1	GLP-1R inv ag 4.5µM (no result: TRPML1 inh)
CC(NC(=O)Nc1nnc(C(F)(F)F)s1)(C(F)(F)F)C(F)(F)F	GLP-1R inv ag 4.47µM, HEK293 tox inconclusive
CCOCCCn1c(SCC(=O)Nc2ccccc2CC)nc2ccccc2c1=O	none (no result: GLP-1R agonist)
O=C(Oc1ccccc1Cl)c1ccccc1	none
O=C(/C=C/c1ccccc1Cl)Nc1cccc(S(=O)(=O)NC2=NCCCCC2)c1	GLP-1R inv ag 10µM
Cc1ccc(Nc2cc(C(=O)NC3CCCC3)c3ccccc3n2)cc1C	none (no result: GLP-1R agonist)
COc1cccc(-c2cnc3c(NC=O)cc(-c4ccc(OC)cc4OC)cn23)c1	GLP-1R agonist inconclusive, GLP-1R inv ag 0.794µM (no result: TRPML1 inh)
COc1cc(/C=N/Nc2ccccc2)ccc1OC(=O)c1cccs1	GLP-1R inv ag inconclusive
Cc1cccc(CSc2nc3c(c(=O)[nH]2)C(c2cccc(O)c2)CC(=O)N3)c1 (configuration not stated)	TRPML1 inh inconclusive (no result: GLP-1R agonist)
Cc1[nH]c2ccccc2c1SCCNC(=O)c1ccc(Br)o1	GLP-1R inv ag 11µM
Cn1c(Sc2ccccc2Cl)c(C=O)c2ccccc21	GLP-1R inv ag inconclusive
Cc1ccc(NC(=O)C(=O)NCC(c2cccnc2)N2CCN(Cc3ccccc3)CC2)cc1F (configuration not stated)	none (no result: GLP-1R agonist)
CCOc1c(Br)cc(CNC2CCCCCCC2)cc1OC	GLP-1R inv ag 3.16µM
O=C(Nc1cccc(Cl)c1)Nc1cccc(Cl)c1	GLP-1R inv ag inconclusive
N#CCC(=O)N/N=C\c1cccc(OC/C=C/c2ccccc2)c1	GLP-1R inv ag 3.2µM
CCOc1ccc(CNC(=O)c2ccc3c(c2)nc2n3CCCCC2)cc1	none (no result: GLP-1R agonist)
COc1cc2c(NC3CCN(C(C)C)CC3)nc(N3CCCN(C)CC3)nc2cc1OCCCN(C)C	none (no result: GLP-1R agonist, GLP-1R inv ag, HEK293 tox, TRPML1 inh)
O=C(NCc1ccc2c(c1)CCN2C(=O)c1ccc(F)cc1)c1ccc(Br)o1	none (no result: GLP-1R agonist)
CC(=O)N1CC(c2ccccc2)C(c2ccc(Cl)cc2)=N1 (configuration not stated)	GLP-1R inv ag inconclusive
Nc1nonc1-n1nnc(C(=O)N/N=C/C=C/c2ccccc2)c1CSC1=NCCS1	GLP-1R inv ag 7.9µM, HEK293 tox inconclusive
CC(=O)c1c(C)[nH]c(C(=O)Nc2ccc(C)cn2)c1C	GLP-1R inv ag 5.6µM
